# High-throughput results deposited in PubChem by National Center for Advancing Translational Sciences (NCATS).
# Rows were chosen to be rich in hits. Some 19% of all compounds tested hit in one or more screens of this group.
# IL-1B inflam inh: qHTS for Inhibitors of Inflammasome Signaling: IL-1-beta AlphaLISA Primary Screen. 360,000 compounds, 4.7% hits. THP-1 LPS/ATP IL-1B secretion, AlphaLISA, 16 h; hits give low values. activity change, % at 57.5 µM; in the data active = activity change below about -50%; inconclusive = mostly about -30% to -49%
#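 THP-1 cells pretreated 1 hr with compounds (up to 57.5 uM final), then stimulated with LPS (250 ng/mL final) plus ATP (1.25 mM final); secreted IL-1B measured by AlphaLISA after 16 hr, decreased signal indicating inhibition.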
# TDP1 cell noCPT: qHTS for Inhibitors of human tyrosyl-DNA phosphodiesterase 1 (TDP1): qHTS in cells in absence of CPT; DT40 Tdp1-/- hTDP1 cells, no CPT, ATP luminescence, 48 h; Potency, µM (doses to about 46.2 µM), inactives show at the top dose activity change, negative = growth inhibition, usual class: inhibitors; 420,000 compounds, 15% hits; AID 686978, 2013; also: potency is read from the fitted curve at half-maximal effect; nearly all actives have a fitted effect of over 55% in size
#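 Growth kinetics read by CellTiter-Glo luminescence after ≥48 hr at 37 °C. Cells: DT40 Tdp1-/- stably carrying human TDP1, 400 per well, compound exposure in the absence of CPT (DMSO vehicle).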
# DT40 TDP1 CPT: qHTS for Inhibitors of human tyrosyl-DNA phosphodiesterase 1 (TDP1): qHTS in cells in presence of CPT | chicken DT40 Tdp1-/-;hTDP1 cells + 20 nM CPT, ATP luminescence, 48 h | Potency, µM (titrated, usually from 46.2 µM), without a hit: at the top dose activity change, negative = growth inhibition, most hits filed as inhibitors | 420,000 compounds, 12% hits | AID 686979, 2013; also: potency is read from the fitted curve at half-maximal effect; nearly all actives have a fitted effect of over 55% in size
#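 Cell growth measured by CellTiter-Glo luminescence after a minimum 48 h, 37 C compound exposure with 20 nM CPT in Tdp1-knockout DT40 cells stably expressing hTDP1, seeded 400/well; qHTS titration format.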
# HT1080 IDH1KD tx: qHTS for induction of synthetic lethality in tumor cells producing 2HG: qHTS for the HT-1080-IDH1KD cell line. HT-1080 IDH1 knockdown viability, ATP luminescence, 48 h. Potency, µM (series often up to 46.1 µM), without a hit: at the top dose activity, negative = toxicity, actives largely listed as cytotoxic. 360,000 compounds, 2% hits;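 also: potency is read from the fitted curve at half-maximal effect; 0% = DMSO wells and -100% = cell-free medium wells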
#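 HT-1080-IDH1KD cells (IDH1 knocked down), 750/well in RPMI with 5% FBS, treated with compound 48 h at 37 degrees C. Viability by CellTiter-Glo luminescence, normalised to DMSO and no-cell wells; concentration-response curves classed.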
# ELG1 repair inh: qHTS screen for small molecules that inhibit ELG1-dependent DNA repair in human embryonic kidney (HEK293T) cells expressing luciferase-tagged ELG1 | 330,000 compounds, 2.3% hits | AID 504467, 2011 | Potency, µM (titrated, usually from 46.1 µM), inactives show at the top dose activity change, negative = inhibition, hits mostly inhibitors | HEK293T ELG1-luciferase reporter, luminescence, 16 h; DNA damage induced by 5-fluorouridine; also: potency is read from the fitted curve at half-maximal effect; nearly all actives have a fitted effect of over 55% in size
#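 5-Fluorouridine DNA damage + compound/DMSO, 2,000 cells/well, 16 h, 37 °C/5% CO2. ONE-Glo, 30 min RT, luminescence. Readout = decrease in reporter signal.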
# HT1080-NT tox: qHTS for induction of synthetic lethality in tumor cells producing 2HG: qHTS for the HT-1080-NT fibrosarcoma cell line; HT-1080-NT fibrosarcoma viability, CellTiter-Glo ATP luminescence, 48 h; Potency, µM (highest dose often 46.1 µM), for the others: top-dose activity, negative = less viability, usual class: cytotoxic; 360,000 compounds, 1.6% hits; AID 686970, 2013;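 also: NT is the 2HG producing partner of a matched IDH1 knockdown line; potency is read from the fitted curve at half-maximal effect; 0% = DMSO-treated cells and -100% = media-only wells without cells; nearly all actives have a fitted effect of over 55% in size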
#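 Viability of the 2HG-overproducing fibrosarcoma line after 48 hours of compound exposure at 37 degrees C was determined by luminescence with CellTiter-Glo, and concentration-effect curves were then fitted and categorized.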
# Starred values were filed as active, the others as inactive; ? = inconclusive; . = no result shown. Unless noted, calls follow the shape of the dose curve; as a rule, active = well fitted curve in the direction sought with a large enough effect; inconclusive = small, poorly fitted or top-dose-only effect, or another doubt; inactive = no such curve, though single readings can be large; an effect the other way counts as inactive or inconclusive. Unless noted, % is scaled to controls: 0 for no effect and ±100 for the full control effect.
SMILES,IL-1B inflam inh,TDP1 cell noCPT,DT40 TDP1 CPT,HT1080 IDH1KD tx,ELG1 repair inh,HT1080-NT tox
COCCN(CC(=O)Nc1cccc(C)c1C)C(=O)c1cc(-c2cccs2)nn1-c1ccccc1,-21,?,?,-4%,13µM*,-1%
Cc1noc(C)c1COC(=O)c1ccc(S(=O)(=O)NCc2ccco2)cc1,-4,?,16µM*,-9%,?,-5%
COc1cc(NC(=O)c2oc3ccccc3c2C)ccc1NC(=O)c1ccco1,-3,18µM*,?,-16%,-23%,0%
O=C(OCc1cn([C@H]2C[C@H](c3ccccc3)N(CC3CCCCC3)C[C@@H]2O)nn1)c1ccccc1,23,?,?,-7%,.,-6%
Cn1c(=O)n(C)c2cc([N+](=O)[O-])c(N3CCN(C(=O)c4ccccc4Br)CC3)cc21,?,21µM*,?,-22%,?,?
Cc1ccc2nc(-c3ccncc3)cc(-c3ccccc3)c2c1,?,?,?,?,20%,?
COCCN(C(=O)COC(=O)c1ccc(Br)o1)c1c(N)n(Cc2ccccc2)c(=O)[nH]c1=O,-3,-17%,5%,-12%,.,-1%
Cc1ccc([C@H]2C[C@@H](n3cc(COC(=O)c4ccccc4)nn3)[C@H](O)CN2CC2CCCCC2)cc1,14,?,?,1%,.,1%
